# Data taken from PubChem BioAssay (NCATS).
# A number with no mark means an inactive call. Results filed as inconclusive are left out. Where a call stands in place of a potency, no number is given. Activity calls are given as the source filed them. Unless noted, the call rests on the fitted dose curve; in most records, active means well fitted curve in the direction sought with a large enough effect; inconclusive means small, poorly fitted or top-dose-only effect, or another doubt; inactive means no such curve, though single readings can be large; an effect the other way counts as inactive or inconclusive.
# Assays:
# [1] = AP1 Signaling Pathway (AID 357; active means well fitted curve in either direction with a large enough effect, not every such curve was filed as active;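 further: ME-180 reporter cells stimulated with EGF at its EC50 level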)
# Procedure, shortened: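 Modulation of EGF-driven AP-1 transcription was assessed with a beta-lactamase reporter in ME-180 cells. Compound and EC50 EGF were co-incubated 5 hours at 37 °C before 2.5-hour CCF4 loading at room temperature and dual-emission reading.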
# [2] = target: Cytochrome P450 1A2 (Homo sapiens) (UniProt P05177); assay: p450-cyp1a2 (AID 410; calls by dose curve; further: potency means the concentration at half of the fitted maximal effect)
# Cytochrome P450 1A2 (Homo sapiens), sequence (P05177 whole entry, looked up): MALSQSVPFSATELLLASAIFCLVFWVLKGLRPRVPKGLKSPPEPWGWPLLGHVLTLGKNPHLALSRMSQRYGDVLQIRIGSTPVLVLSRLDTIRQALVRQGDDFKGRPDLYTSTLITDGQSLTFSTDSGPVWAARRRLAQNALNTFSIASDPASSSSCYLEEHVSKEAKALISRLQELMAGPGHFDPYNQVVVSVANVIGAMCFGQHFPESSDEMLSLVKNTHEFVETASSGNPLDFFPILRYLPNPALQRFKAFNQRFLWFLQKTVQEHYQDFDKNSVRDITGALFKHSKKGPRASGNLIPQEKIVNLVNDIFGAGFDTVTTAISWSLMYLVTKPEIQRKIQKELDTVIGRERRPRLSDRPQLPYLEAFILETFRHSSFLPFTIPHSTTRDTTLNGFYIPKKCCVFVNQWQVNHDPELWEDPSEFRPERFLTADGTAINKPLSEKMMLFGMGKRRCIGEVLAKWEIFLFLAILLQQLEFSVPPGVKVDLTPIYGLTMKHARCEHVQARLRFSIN
# Procedure, shortened: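 Human CYP1A2 (20nM) demethylated Luciferin-ME at its Km (100uM) in 100mM KPO4. After 10 min compound preincubation, NADPH regeneration ran the reaction 60 min at room temperature. Luciferin was read by luminescence, normalized to 57 uM furafylline.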
# [3] = NFAT Signaling Pathway (AID 444; active means well fitted curve in either direction with a large enough effect, not every such curve was filed as active;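 further: carbachol stimulus at about its EC50 of 1 µM final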); conditions: Jurkat NFAT-bla M1, carbachol, beta-lactamase ratio, 5 h; at 17.2 µM (top of the series) unless noted
# Procedure, shortened: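 Jurkat cells carrying an NFAT-driven β-lactamase reporter and co-transfected muscarinic M1 receptor were treated with compound plus carbachol (1 uM final, an EC50 level) for 5 h at 37 °C. CCF4 loading followed for 1 h at RT; 460/530 nm ratio gave %activity.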
# [4] = Stat Signaling Pathway (AID 446; active means well fitted curve in either direction with a large enough effect, not every such curve was filed as active;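 further: ME-180 cervical cancer cells given 40 pM IL-6 alongside compound; SIE-controlled beta-lactamase reporter measured as 460/530 nm FRET emission ratio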)
# Procedure, shortened: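 Reporter line: ME-180 cervical carcinoma, SIE-beta-lactamase. Treatment: compound with 40 pM IL-6, 5 hrs, 37 C, in low-serum OPTI-MEM with 10 mM HEPES pH 7.3. Detection: 460/530 nm fluorescence.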
# [5] = target: Glucocorticoid receptor (Homo sapiens) (UniProt P04150); assay: GR-GFP Redistribution (AID 450;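 active means compounds whose dose series gives a full or clear partial fitted curve of increased nuclear translocation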; further: potency means the concentration at half of the fitted maximal effect); conditions: U2OS GR-GFP nuclear translocation, laser cytometry, 2 h
# Glucocorticoid receptor (Homo sapiens), sequence (P04150 whole entry, looked up, the tested form may be a part): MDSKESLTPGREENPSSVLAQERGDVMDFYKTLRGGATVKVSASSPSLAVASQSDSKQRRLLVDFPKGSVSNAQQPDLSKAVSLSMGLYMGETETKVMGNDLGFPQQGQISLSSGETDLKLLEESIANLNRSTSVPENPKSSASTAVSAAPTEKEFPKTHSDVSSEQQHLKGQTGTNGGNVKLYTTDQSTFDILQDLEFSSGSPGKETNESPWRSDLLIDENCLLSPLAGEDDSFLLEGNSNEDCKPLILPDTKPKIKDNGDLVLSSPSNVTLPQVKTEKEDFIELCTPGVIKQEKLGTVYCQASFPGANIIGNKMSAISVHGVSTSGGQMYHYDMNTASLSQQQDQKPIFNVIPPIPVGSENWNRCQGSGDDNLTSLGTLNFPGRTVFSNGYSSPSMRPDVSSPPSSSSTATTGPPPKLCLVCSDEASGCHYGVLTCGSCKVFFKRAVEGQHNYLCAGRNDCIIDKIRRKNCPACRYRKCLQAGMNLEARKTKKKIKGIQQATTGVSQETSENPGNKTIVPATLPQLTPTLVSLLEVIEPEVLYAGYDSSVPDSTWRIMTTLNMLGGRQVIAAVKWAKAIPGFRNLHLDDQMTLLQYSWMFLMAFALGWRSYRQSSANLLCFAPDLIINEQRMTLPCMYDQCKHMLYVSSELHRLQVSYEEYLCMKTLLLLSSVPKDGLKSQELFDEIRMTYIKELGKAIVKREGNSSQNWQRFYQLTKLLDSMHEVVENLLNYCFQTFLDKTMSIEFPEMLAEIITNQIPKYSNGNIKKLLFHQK
# [6] = target: Glucocorticoid receptor (Homo sapiens) (UniProt P04150); assay: GR-EFC Redistribution (AID 451; calls by dose curve; further: potency means the concentration at half of the fitted maximal effect); conditions: CHO-K1 GR-EFC translocation, beta-gal luminescence, 2 h
# Procedure, shortened: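 CHO-K1 cells stably expressing nuclear-localized β-gal enzyme acceptor and GR fused C-terminally to the enzyme donor fragment; ligand-driven nuclear translocation restores β-gal by complementation. Compounds titrated up to 46 uM final, 2 h at 37 °C; luminescence read.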
# [7] = target: Mitogen-activated protein kinase 10 (Mus musculus) (UniProt Q61831); assay: JNK3 AlphaScreen Assay (AID 530; active means well fitted curve in either direction with a large enough effect, not every such curve was filed as active;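 further: kinase came from lysate of stimulated human HepG2 cells; signal reports phosphorylation of biotinylated GST-cJun 1-79 at Ser73 with 10 µM ATP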)
# Procedure, shortened: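 JNK3 came from HepG2 lysates pre-activated with IL-1beta and TNF-alpha and phosphorylated biotinylated GST-cJun (1-79) at 10 uM ATP, pH 7.6, room temperature. Compounds were titrated. AlphaScreen signal used anti-phospho-cJun (Ser73) antibody.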
# [8] = target: 3',5'-cyclic-AMP phosphodiesterase 4B (Homo sapiens) (UniProt Q07343); assay: qHTS Assay for Inhibitors of PDE-IV (AID 607; active means well fitted activation curve with a large enough effect in the main read-out, with a control signal flat, not every such curve was filed as active)
# 3',5'-cyclic-AMP phosphodiesterase 4B (Homo sapiens), sequence (Q07343 whole entry, looked up): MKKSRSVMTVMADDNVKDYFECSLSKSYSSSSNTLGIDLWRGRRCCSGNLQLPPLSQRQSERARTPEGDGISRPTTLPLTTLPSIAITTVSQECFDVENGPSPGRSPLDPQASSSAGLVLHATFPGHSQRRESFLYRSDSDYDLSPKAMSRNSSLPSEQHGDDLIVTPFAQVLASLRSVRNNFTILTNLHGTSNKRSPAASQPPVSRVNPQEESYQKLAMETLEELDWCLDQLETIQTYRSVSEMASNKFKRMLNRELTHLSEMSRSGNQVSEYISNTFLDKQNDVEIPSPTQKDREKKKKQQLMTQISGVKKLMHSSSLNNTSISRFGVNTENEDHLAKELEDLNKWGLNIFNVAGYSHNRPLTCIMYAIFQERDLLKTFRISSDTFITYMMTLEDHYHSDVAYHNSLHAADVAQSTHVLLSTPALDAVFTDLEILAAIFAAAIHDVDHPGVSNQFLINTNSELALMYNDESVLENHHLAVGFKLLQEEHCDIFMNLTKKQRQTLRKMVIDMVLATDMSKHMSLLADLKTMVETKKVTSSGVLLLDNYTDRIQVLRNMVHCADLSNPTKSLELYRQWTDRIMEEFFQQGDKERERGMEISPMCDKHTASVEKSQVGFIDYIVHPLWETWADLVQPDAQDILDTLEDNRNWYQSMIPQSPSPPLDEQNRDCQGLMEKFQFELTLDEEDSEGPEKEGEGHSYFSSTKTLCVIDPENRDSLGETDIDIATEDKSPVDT
# Procedure, shortened: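 Cell-based read-out of cAMP via a modified cyclic nucleotide-gated channel and membrane potential dye (535/590 nm) in HEK293 cells expressing PDE4 endogenously. Compounds tested up to 22.9 uM final; 100 uM RO 20-1724 reference.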
# [9] = target: Cytochrome P450 2C9 (Homo sapiens) (UniProt P11712); assay: qHTS Assay for Inhibitors and Substrates of Cytochrome P450 2C9 (AID 883); further: nearly all actives have a fitted effect of over 60% in size
# Cytochrome P450 2C9 (Homo sapiens), sequence (P11712 whole entry, looked up): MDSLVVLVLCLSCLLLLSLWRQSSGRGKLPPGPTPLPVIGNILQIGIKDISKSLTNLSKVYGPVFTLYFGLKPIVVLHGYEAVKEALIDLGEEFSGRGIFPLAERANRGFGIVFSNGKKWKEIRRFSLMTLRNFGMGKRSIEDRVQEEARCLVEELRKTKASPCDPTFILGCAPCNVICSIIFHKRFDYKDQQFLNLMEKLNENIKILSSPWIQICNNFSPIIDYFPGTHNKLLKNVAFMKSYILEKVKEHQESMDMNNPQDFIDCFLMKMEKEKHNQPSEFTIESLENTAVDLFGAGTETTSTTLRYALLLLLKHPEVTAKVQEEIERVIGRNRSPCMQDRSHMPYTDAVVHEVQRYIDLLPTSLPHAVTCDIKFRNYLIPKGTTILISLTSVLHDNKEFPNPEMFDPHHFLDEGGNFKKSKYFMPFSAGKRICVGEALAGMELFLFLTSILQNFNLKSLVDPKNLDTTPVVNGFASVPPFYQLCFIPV
# Procedure, shortened: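 CYP2C9 deoxyluciferin hydroxylation, 37C, 60 min with NADPH regeneration; 10nM enzyme, 100uM Luciferin-H (KM). Glo detection reagent stopped reaction; luminescence normalized to sulphaphenazole (57uM) full inhibition.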
# [10] = target: ATP-dependent 6-phosphofructokinase (Trypanosoma brucei brucei) (UniProt O15648); assay: qHTS Assay to Find Inhibitors of T. brucei phosphofructokinase: hit validation (AID 492961);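 further: luminescence reports ADP formed as PFK phosphorylates fructose-6-phosphate with ATP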
# ATP-dependent 6-phosphofructokinase (Trypanosoma brucei brucei), sequence (O15648 whole entry, looked up): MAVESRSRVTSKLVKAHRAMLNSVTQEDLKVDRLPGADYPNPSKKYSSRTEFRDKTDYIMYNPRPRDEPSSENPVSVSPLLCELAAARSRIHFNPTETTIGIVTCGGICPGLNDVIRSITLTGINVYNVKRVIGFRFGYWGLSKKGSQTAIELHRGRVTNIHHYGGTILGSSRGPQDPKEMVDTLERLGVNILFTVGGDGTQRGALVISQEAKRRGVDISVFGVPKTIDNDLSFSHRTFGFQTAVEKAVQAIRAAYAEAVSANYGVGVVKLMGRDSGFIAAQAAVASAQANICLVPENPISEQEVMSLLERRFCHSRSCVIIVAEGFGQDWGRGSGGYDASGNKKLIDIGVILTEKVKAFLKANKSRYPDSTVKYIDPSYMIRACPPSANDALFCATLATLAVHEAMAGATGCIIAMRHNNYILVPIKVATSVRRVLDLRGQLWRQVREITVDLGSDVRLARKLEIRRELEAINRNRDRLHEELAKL
# Procedure, shortened: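 Reaction: 0.1 M triethanolamine pH 8.0, 5 mM MgCl2, F6P 0.5 mM, ATP 0.1 mM, PFK 1.25 nM, 45 min RT. Read-out: ADP-Glo luminescence. Analysis: concentration-response fits, classed by r2 and efficacy.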
# [11] = target: Ubiquitin carboxyl-terminal hydrolase 1 (Homo sapiens) (UniProt O94782); assay: Inhibitors of USP1/UAF1: Pilot qHTS (AID 504865);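 further: rhodamine fluorescence freed from ubiquitin-rhodamine substrate followed over time; top concentration of the series differs between compounds; nearly all actives have a fitted effect of over 35% in size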
# Ubiquitin carboxyl-terminal hydrolase 1 (Homo sapiens), sequence (O94782 whole entry, looked up): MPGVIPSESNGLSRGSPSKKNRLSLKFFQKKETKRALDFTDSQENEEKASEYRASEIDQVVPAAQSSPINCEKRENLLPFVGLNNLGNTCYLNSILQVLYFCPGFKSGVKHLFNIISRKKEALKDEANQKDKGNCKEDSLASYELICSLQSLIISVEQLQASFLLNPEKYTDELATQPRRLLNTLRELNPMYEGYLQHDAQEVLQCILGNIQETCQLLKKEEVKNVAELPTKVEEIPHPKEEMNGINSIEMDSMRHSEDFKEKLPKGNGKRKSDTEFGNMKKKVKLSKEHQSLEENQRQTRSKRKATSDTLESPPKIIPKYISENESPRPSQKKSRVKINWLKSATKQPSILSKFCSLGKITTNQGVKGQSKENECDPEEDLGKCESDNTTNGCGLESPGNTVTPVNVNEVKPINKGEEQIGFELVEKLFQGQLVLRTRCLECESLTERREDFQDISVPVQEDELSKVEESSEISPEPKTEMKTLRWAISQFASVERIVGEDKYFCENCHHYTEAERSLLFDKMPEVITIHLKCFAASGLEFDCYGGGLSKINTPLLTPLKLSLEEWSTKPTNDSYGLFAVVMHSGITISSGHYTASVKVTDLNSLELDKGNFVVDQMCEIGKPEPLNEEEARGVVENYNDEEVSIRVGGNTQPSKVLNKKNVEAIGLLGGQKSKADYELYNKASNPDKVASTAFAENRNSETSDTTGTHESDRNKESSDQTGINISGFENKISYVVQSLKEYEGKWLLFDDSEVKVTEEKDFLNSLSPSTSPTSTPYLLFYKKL
# Procedure, shortened: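 1nM USP1/UAF1 + cpd, 15 min RT; start w/ Ub-Rho 150nM final; kinetic FL 480/540 nm, 6 reads q60 s. Buffer 50mM HEPES pH 7.8, 0.5mM EDTA, 1mM TCEP, 0.01% Tween-20, 0.1 mg/ml BSA.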
# [12] = target: Luciferin 4-monooxygenase (Photinus pyralis) (UniProt P08659); assay: Biochemical firefly luciferase enzyme assay for NPC (AID 624030);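 further: purified P. pyralis luciferase at 10 nM with luciferin and ATP substrate; nearly all actives have a fitted effect of over 70% in size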
# Luciferin 4-monooxygenase (Photinus pyralis), sequence (P08659 whole entry, looked up): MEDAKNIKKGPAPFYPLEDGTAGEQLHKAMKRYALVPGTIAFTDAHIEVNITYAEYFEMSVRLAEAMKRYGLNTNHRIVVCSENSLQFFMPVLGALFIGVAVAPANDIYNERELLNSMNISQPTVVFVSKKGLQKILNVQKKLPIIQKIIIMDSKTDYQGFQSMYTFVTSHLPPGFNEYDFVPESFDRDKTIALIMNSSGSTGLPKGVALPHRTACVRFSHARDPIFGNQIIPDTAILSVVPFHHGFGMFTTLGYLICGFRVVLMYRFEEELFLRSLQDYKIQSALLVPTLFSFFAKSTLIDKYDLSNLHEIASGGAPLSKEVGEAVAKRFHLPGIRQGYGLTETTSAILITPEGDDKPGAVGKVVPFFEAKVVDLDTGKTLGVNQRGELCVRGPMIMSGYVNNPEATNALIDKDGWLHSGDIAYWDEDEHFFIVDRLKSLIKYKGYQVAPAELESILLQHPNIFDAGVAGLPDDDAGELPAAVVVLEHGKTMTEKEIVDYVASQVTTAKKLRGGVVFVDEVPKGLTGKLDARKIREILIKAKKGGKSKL
# Procedure, shortened: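 Counter-screen for direct inhibition of the luciferase enzyme by approved-drug library compounds, run at 10 nM enzyme in 50 mM Tris acetate (final). Luminescence was read within 5 min of enzyme-buffer addition and normalized to PTC124 versus DMSO (0%).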
# [13] = S16 Schwann cell viability assay (CellTiter-Glo assay) (AID 624031);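 further: native untransfected S16 rat Schwann cells; nearly all actives have a fitted effect of over 70% in size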
# Procedure, shortened: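 Counter-screen for cytotoxicity: parental S16 rat Schwann cells lacking the PMP22 reporters, treated 24 h with compound, viability from cellular ATP by CellTiter-Glo luminescence, normalized to DMSO (0%) and no-cell wells.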
# [14] = S16 Schwann cell PMP22 intronic element firefly luciferase assay (AID 624032); further: nearly all actives have a fitted effect of over 30% in size
# Procedure, shortened: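 Rat S16 Schwann cells stably carrying a PMP22 intronic element-driven Fluc reporter were seeded overnight, then exposed to compounds for 24 h at 37 °C. Luminescence was normalized to PTC124 (positive control) and DMSO (0% activity).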
# [15] = S16 Schwann cell PMP22 intronic element beta-lactamase assay (AID 624044; calls by dose curve; further: nearly all actives have a fitted effect of over 15% in size)
# Procedure, shortened: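 Rat S16 Schwann cells with beta-Lac driven by a PMP22 intronic element, compound-treated 24 h at 37 °C. LiveBLAzer FRET B/G read: 460 nm normalized to potassium clavulanate vs DMSO; 535 nm FRET as viability; concentration-effect curves classified.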
# [16] = qHTS profiling for inhibitors of Plasmodium falciparum proliferation (AID 504749); further: nearly all actives have a fitted effect of over 60% in size; further: potency means the concentration at half of the fitted maximal effect; conditions: P. falciparum in erythrocytes, SYBR Green DNA, 72 h, at 12.8 µM (top of the series)
# Procedure, shortened: (§1)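 P. falciparum-infected erythrocytes (0.3% parasitemia, 2.5% hematocrit final) were exposed to compounds for 72 h at 37 C in 5% CO2, then lysed with SYBR Green buffer overnight at room temperature; parasite DNA fluorescence was normalized to artemisinin and DMSO controls.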
# [17] = tested on: 3D7; assay: as above; conditions: P. falciparum in erythrocytes, SYBR Green DNA, 72 h; series mostly up to 12.8 µM
# Procedure, shortened: as §1
# [18] = tested on: 7G8; assay: as above; conditions: P. falciparum in erythrocytes, SYBR Green DNA, 72 h; series mostly up to 12.8 µM
# Procedure, shortened: as §1
# [19] = tested on: AA1029; assay: as above; conditions: P. falciparum in erythrocytes, SYBR Green DNA, 72 h; series mostly up to 12.8 µM
# Procedure, shortened: as §1
# [20] = tested on: AS120; assay: as above; conditions: P. falciparum in erythrocytes, SYBR Green DNA, 72 h; series mostly up to 12.8 µM
# Procedure, shortened: as §1
# [21] = tested on: ATS189; assay: as above; conditions: P. falciparum in erythrocytes, SYBR Green DNA, 72 h; series mostly up to 12.8 µM
# Procedure, shortened: as §1
# [22] = tested on: ATS95; assay: as above; conditions: P. falciparum in erythrocytes, SYBR Green DNA, 72 h; series mostly up to 12.8 µM
# Procedure, shortened: as §1
# [23] = tested on: C2A; assay: as above; conditions: P. falciparum in erythrocytes, SYBR Green DNA, 72 h; series mostly up to 12.8 µM
# Procedure, shortened: as §1
# [24] = tested on: CP185; assay: as above; conditions: P. falciparum in erythrocytes, SYBR Green DNA, 72 h; series mostly up to 12.8 µM
# Procedure, shortened: as §1
# [25] = tested on: CP191; assay: as above; conditions: P. falciparum in erythrocytes, SYBR Green DNA, 72 h; series mostly up to 12.8 µM
# Procedure, shortened: as §1
# [26] = tested on: CP192; assay: as above; conditions: P. falciparum in erythrocytes, SYBR Green DNA, 72 h; series mostly up to 12.8 µM
# Procedure, shortened: as §1
# [27] = tested on: CP194; assay: as above; conditions: P. falciparum in erythrocytes, SYBR Green DNA, 72 h; series mostly up to 12.8 µM
# Procedure, shortened: as §1
# [28] = tested on: CP201; assay: as above; conditions: P. falciparum in erythrocytes, SYBR Green DNA, 72 h; series mostly up to 12.8 µM
# Procedure, shortened: as §1
# [29] = tested on: CP203; assay: as above; conditions: P. falciparum in erythrocytes, SYBR Green DNA, 72 h; series mostly up to 12.8 µM
# Procedure, shortened: as §1
# [30] = tested on: CP211; assay: as above; conditions: P. falciparum in erythrocytes, SYBR Green DNA, 72 h; series mostly up to 12.8 µM
# Procedure, shortened: as §1
# [31] = tested on: CP217; assay: as above; conditions: P. falciparum in erythrocytes, SYBR Green DNA, 72 h; series mostly up to 12.8 µM
# Procedure, shortened: as §1
# [32] = tested on: CP237; assay: as above; conditions: P. falciparum in erythrocytes, SYBR Green DNA, 72 h; series mostly up to 12.8 µM
# Procedure, shortened: as §1
smiles,measurement,setting,value
C=CCOc1ccccc1OC[C@H](O)CNC(C)C,outcome,[1],inactive
same,Potency,[2],5.01 µM (active)
same,"activity change, negative = inhibition",[3],-9.75%
same,outcome,[4],inactive
same,Potency,[5],> 20.6 µM
same,Potency,[6],> 20.6 µM
same,Potency,[7],inactive
same,outcome,[8],inactive
same,Potency,[9],inactive
same,outcome,[10],inactive
same,Potency,[11],inactive
same,Potency,[12],inactive
same,outcome,[13],inactive
same,Potency,[14],inactive
same,Potency,[15],inactive
same,"activity, negative = inhibition",[16]; parasite line A,-6.89%
same,"activity, negative = inhibition",[16]; parasite line B,-26.4%
same,Potency,[17],inactive
same,Potency,[18],inactive
same,Potency,[19],inactive
same,Potency,[20],inactive
same,Potency,[21],inactive
same,Potency,[22],inactive
same,Potency,[23],inactive
same,Potency,[24],inactive
same,Potency,[25],inactive
same,Potency,[26],inactive
same,Potency,[27],inactive
same,Potency,[28],inactive
same,Potency,[29],inactive
same,Potency,[30],inactive
same,Potency,[31],inactive
same,Potency,[32],3.16 µM (active)
